# Assay results taken from ChEMBL document CHEMBL4513216, “Probing the Open Global Health Chemical Diversity Library for Multistage-Active Starting Points for Next-Generation Antimalarials” (ACS Infect Dis, 2020).
# The whole screen tested about 65,000 compounds, of which about 2,100 (3.2%) showed an effect of 50% or more. The median lay at about -52%. The sample holds strong results, similar compounds and a random draw of the others, so the mix is not that of the screen.
# Tested on: Plasmodium falciparum
# Assay: Screen against P. falciparum Asexual Blood Stage (ABS), at 5uM
# Assay type: functional, Dd2
# Conditions: tested at 5 uM
row,SMILES,INHIBITION
1,Cc1cccc(N2CCC3(CCN(Cc4ccccn4)CC3)CC2)n1,63.8%
2,Cc1ncsc1C(=O)N1CCC(O)(Cn2c(C)cc3ccncc32)CC1,-64.6%
3,CC(=O)c1cccc(NCC(=O)NC(N)=O)c1,-105%
4,O=C(Nc1cccc(C2SCCS2)c1)C1CCCN1c1nccs1 (configuration not stated),36.7%
5,CC1CCCN(C(=O)c2ccc(N(C)Cc3cnn(C)c3)nc2)C1 (configuration not stated),-222%
6,COc1ccc2[nH]c3c(c2c1)CN(c1cc(NCCO)nc(N)n1)CC3,-52.4%
7,c1ccc(-c2cnc(CN3CCn4c(nnc4C4CC4)C3)o2)cc1,-8.02%
8,NCC1Cc2cc(-c3cncc(C(=O)N4CCOCC4)n3)cc(Cl)c2O1 (configuration not stated),-15.2%
9,CNS(=O)(=O)c1cccc(C(C)NCc2cccc(O)c2)c1 (configuration not stated),3.69%
10,Cc1cc(C(N)=O)c2c(Br)cccc2n1,-105%
11,Cc1nccn1-c1ccc(N2CCC(N[C@H](C)C(C)C)CC2)cc1,-49.6%
12,CCc1cc(=O)n(CC(=O)N2CCC(C)CC2)c(-c2ccccc2)n1,-53.5%
13,O=C(C1CCC1)N1CCC(C2CCN(Cc3ccc(Cl)cc3)C2)CC1 (configuration not stated),65.6%
14,CN(C)c1cc(CNC(=O)c2cc(Cl)ccn2)ccn1,-158%
15,Cc1cccc(CNC(C)c2ccc(OCC(=O)NC3CC3)cc2)c1 (configuration not stated),-21%
16,c1cncc(-c2noc(CNc3ncnc4c3CCNCC4)n2)c1,-88.2%
17,Cc1cc(CN(C)C2CCCN(Cc3noc(C)n3)C2)no1 (configuration not stated),-90.9%
18,CCC[C@@H]1CN(Cc2cc3c(cc2OC)OCO3)C[C@H]1C(=O)O,-43.7%
19,O=C(N1CCSCC1)C1(O)Cc2ccccc2C1,-41.2%
20,COc1ccccc1OCCN1CCCCC1Cn1cncn1 (configuration not stated),-9.63%
21,Cc1ccc(CNCC2CCCN2c2cccnn2)s1 (configuration not stated),46.6%
22,COCCN1CCC2(CC1)CC(NC(=O)CC1CC1)c1ccccc1O2 (configuration not stated),-92.9%
23,CN(CC1CCN(CCO)CC1)CC(O)c1ccc(F)cc1 (configuration not stated),69.1%

row,SMILES,INHIBITION
1,COCC1CN(C(=O)COc2ccccc2)Cc2ncn(C)c21 (configuration not stated),-14.4%
2,COc1cccc(CNC2CCCOc3cc(C)ccc32)n1 (configuration not stated),68.4%
3,Cc1cccc(C2(C(=O)NCC3CN(C)CCO3)CC2)c1 (configuration not stated),0.579%
4,CC1CCC(NC(=O)c2nn(C)cc2Br)CC1 (configuration not stated),-46.7%
5,CN(C)C[C@H]1OC[C@@H]2CCN(S(=O)(=O)c3ccc(F)cc3)C[C@@H]21,50.5%
6,CCOC(=O)C1CN(CC2CC2)Cc2ncn(CC)c21 (configuration not stated),14%
7,CC(C)(O)CSCCNCc1ccc(Cl)c2cccnc12,67.7%
8,CCN(Cc1cnn(C)c1)C[C@H]1CC[C@@H](Cc2ccc(OC)nc2)O1,4.73%
9,CC(C)(C)CN1CCCC(c2nccnc2Nc2cnccn2)C1 (configuration not stated),22.1%
10,CCn1cncc1CNC(=O)c1ccc(C2CCCN2C(=O)COC)s1 (configuration not stated),-32.8%
11,O=C(CCN1CCCC(CC2CC2)(C(=O)O)C1)NC1CCCC1 (configuration not stated),-79.9%
12,c1ccc(CN2CCC(NCCc3ccc4c(c3)CCO4)CC2)nc1,36%
13,CCN1CCC2(C1)CN(S(=O)(=O)c1cn(C)cn1)C2,-42.2%
14,O=C(CCN1C[C@H]2CC[C@@H]1C2)N1CCN(c2cccc(Cl)c2)C(=O)C1,-40%
15,COc1cccc(CN2C[C@@H]3COC[C@]3(COCc3ccccn3)C2)c1,61%
16,O=C(NCc1cnc2n1CCN(Cc1ccsc1)CC2)C1CCC1,-48.2%
17,CC(C)N(C)Cc1cnc2n1CCN(C(=O)c1cccs1)C2,62.6%
18,CC(=O)N(Cc1ncc(C(C)C)o1)C1CCN(Cc2ccno2)C1 (configuration not stated),45.7%
19,CN(Cc1ccoc1)C(=O)C1(Oc2ccc(Cl)cc2)CCNCC1,66.9%
20,Cc1cc(CN2C[C@@H](C)[C@@]3(CCN(CC(=O)N(C)C)C3=O)C2)oc1C,-100%
21,Cn1cc(CN2CCCC23CCN(S(C)(=O)=O)CC3)cn1,-54.3%
22,COC1[C@@H]2CC[C@H]1CN(c1nc(C)nc3sccc13)C2 (some centres not stated),-88.3%
23,c1cc(-c2ccc3c(c2)CCC32CCN(c3nncs3)CC2)co1,3.66%

row,SMILES,INHIBITION
1,Fc1cccc(N2CCCC3(CN(Cc4nccs4)CCO3)C2)c1 (configuration not stated),0.276%
2,CCC[C@H]1CN(Cc2cc(C#N)n(C)c2C)C[C@@H]1N(C)C,20.2%
3,Cc1cccc(C2(CNC(=O)C(C)S(C)(=O)=O)CCCC2)c1 (configuration not stated),-66%
4,CC(C)N(C)CC(=O)NCc1ccccc1N1CCN(C)CC1,43.8%
5,COc1ccc(C(C)NCc2c[nH]nc2C)cc1Br (configuration not stated),20.5%
6,Cc1cccc(CN2C[C@@H](CN3CCCN(C)CC3)[C@@H](CO)C2)n1,-29.5%
7,Cc1cccc(-c2nccnc2C2CCCN(C)C2)c1C (configuration not stated),2.65%
8,O=C(CCC1CCCN(C(=O)CCc2ccc(F)c(F)c2)C1)NC1CC1 (configuration not stated),-157%
9,Cc1ccc(CN2C(=O)CCC23CCC(NCC2CCOC2)CC3)cc1 (configuration not stated),-1.23%
10,COc1cccc(CN2CCCCC2CN2CCOCC2)c1F (configuration not stated),4.8%
11,CC(NCC1(N(C)C)CCOCC1)c1ccc(SC(F)F)cc1 (configuration not stated),52.35%
12,Cn1cc(CCCN2CCCC(c3cc(C(F)(F)F)[nH]n3)C2)cn1 (configuration not stated),33.1%
13,O=C(c1ccc(Cl)cc1)N1CCn2c(nn(-c3cccc(Cl)c3)c2=O)C1,-1.25%
14,Cc1ccc(C(=O)NCCCNc2ccc(C(F)(F)F)cn2)cc1,35.4%
15,CNC(=O)c1cccc(CNC(C)c2cc(C)ccc2OC(F)F)c1 (configuration not stated),60.1%
16,CCOC(=O)N1CCN(c2nc(CCN)nc3sc(C)c(C)c23)CC1,66.1%
17,CN(C)C(=O)CN1CCCC(c2nccnc2-c2cccc(Cl)c2)C1 (configuration not stated),6.94%
18,O=C(NCCNc1ccc(Br)cn1)c1ccc(O)cc1,-20.5%
19,Cc1cnn(CC2CCN(CC(O)CN3CCC(C)CC3)CC2)c1 (configuration not stated),63.8%
20,O=C(Cc1ccon1)N1CCN(c2ccc(F)cc2Cl)CC1,-28.3%
21,O=C(CCN1CCCC1)N1CC[C@@H](c2ccc3ccccc3c2)[C@H](O)C1,65.1%
